The values that follow come from PubChem BioAssay (Tox21).

Values without a mark were called inactive. Results filed as inconclusive are left out. Active and inactive are the calls of the source. Unless noted, calls come from the whole dose curve; as a rule, active = well fitted curve in the direction sought with a large enough effect in the repeat runs; inconclusive = weak or mixed curves; inactive = no such curve, though single readings can be large; an effect the other way counts as inactive or inconclusive.

Assay [1] is described as follows: qHTS assay for small molecule agonists of the p53 signaling pathway - cell viability (AID 651633; calls by dose curve; note: nearly all actives have a fitted effect of over 30% in size; note: potency is the fitted concentration of half-maximal effect). The gist of the method:
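Viability counter-read: CellTiter-Glo luminescence (30 min, room temperature) in the same p53RE-bla plates. These plates had been exposed to compounds for 16 h at 37 C.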

The nature of assay [2]: qHTS assay for small molecules that induce genotoxicity in human embryonic kidney cells expressing luciferase-tagged ATAD5 - cell viability (AID 651634; calls by dose curve; note: nearly all actives have a fitted effect of over 25% in size; note: potency is the fitted concentration of half-maximal effect). A digest of the protocol: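 Fluorescence from CellTiter-Fluor, reporting protease activity within live cells, served as the viability read-out. HEK293T cells carrying luciferase-tagged ATAD5 had been treated with compound for 15.5 hr at 37C.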

Assay [3] in a line: qHTS assay for small molecule disruptors of the mitochondrial membrane potential - cell viability (AID 720634; calls by dose curve; note: nearly all actives have a fitted effect of over 20% in size; note: potency is the fitted concentration of half-maximal effect). The gist of the method:
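Cells: HepG2, 2,000/well, attached overnight. Compound 1 hr, 37 C/5% CO2. +m-MPI dye, +CellTiter-Glo 30 min RT. Readout: luminescence (ATP).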
(qHTS replaces the single test concentration by a dilution series.)

Assay [4] can be described thus: qHTS assay for small molecule disruptors of the mitochondrial membrane potential (AID 720635). Note: potency is the fitted concentration of half-maximal effect. A digest of the protocol:
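Mitochondrial membrane potential tracked with Mito-MPS dye, red aggregates (ex 540/em 590 nm) against green monomers (ex 490/em 535 nm). Compound treatment 1 hr at 37C, dye 30 min in HepG2.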

Assay [5] can be described thus: qHTS assay to test for compound auto fluorescence at 590 nm (red) in HepG2 cells (AID 720674). A digest of the protocol: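 1 hr compound incubation on HepG2 cells, 37 C, 5% CO2; plate read ex 540 nm / em 590 nm; intensities reported as Rose Bengal sodium equivalents.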
Assay [6] is described as follows: qHTS assay to test for compound auto fluorescence at 535 nm (green) in HepG2 cells (AID 720675).
A short description of assay [7]: qHTS assay to test for compound auto fluorescence at 460 nm (blue) in HEK293 cells (AID 720678). The gist of the method: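 Blue-channel (Ex/Em 405/460 nm) intensity measured in HEK293 cultures after overnight compound exposure at 37C; signal expressed relative to triamterene. Cells plated 2,000 per well in 10% dialyzed FBS medium and allowed 4-5 hr to attach.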
Assay [8] in a line: qHTS assay to test for compound auto fluorescence at 590 nm (red) in HEK293 cells (AID 720679). The gist of the method: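 Red-channel autofluorescence (Ex/Em 540/590 nm; Rose Bengal sodium reference) was measured after overnight 37C, 5% CO2 exposure of attached HEK293 cells, 2,000 per well in medium with 10% dialyzed FBS.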
Assay [9] is described as follows: qHTS assay to test for compound auto fluorescence at 535 nm (green) in HEK293 cells (AID 720680).
Assay [10] is described as follows: qHTS assay to test for compound auto fluorescence at 460 nm (blue) in HEK293 cell free culture (AID 720681). A digest of the protocol:
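Blue fluorescence (Ex 405/Em 460 nm, triamterene-equivalent) was read immediately after pin transfer of compound or DMSO into medium (DMEM, 10% FBS) without cells.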

Assay [11] is described as follows: qHTS assay to test for compound auto fluorescence at 535 nm (green) in HEK293 cell free culture (AID 720682). The gist of the method: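 Read-out: 485/535 nm fluorescence intensity, calibrated against fluorescein. Medium only (DMEM + 10% FBS, no cells); test compound or DMSO vehicle added by pintool before plate reading.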
Assay [12] can be described thus: qHTS assay to test for compound auto fluorescence at 590 nm (red) in HEK293 cell free culture (AID 720683). A digest of the protocol: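 Red-channel autofluorescence of compounds in culture medium (DMEM, 10% FBS), no cells, measured at 540/590 nm. Rose Bengal sodium is the reference fluorophore for equivalence.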
The nature of assay [13]: qHTS assay to test for compound auto fluorescence at 590 nm (red) in HepG2 cell free culture (AID 720684). The gist of the method: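 Plate contents were MEM with 10% FBS plus test compound or DMSO, no cells. Fluorescence was recorded with 540 nm excitation and 590 nm emission.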
A short description of assay [14]: qHTS assay to test for compound auto fluorescence at 460 nm (blue) in HepG2 cell free culture (AID 720685). A digest of the protocol:
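Compound (23 nL) or DMSO pinned into cell-free MEM with 10% FBS; blue fluorescence read at 405/460 nm excitation/emission, expressed as auto-fluorescence equivalency to triamterene.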

Assay [15] in a line: qHTS assay to test for compound auto fluorescence at 535 nm (green) in HepG2 cell free culture (AID 720686).
Assay [16] can be described thus: qHTS assay to test for compound auto fluorescence at 460 nm (blue) in HepG2 cells (AID 720687). A digest of the protocol: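 Blue-channel autofluorescence (Ex/Em 405/460 nm, triamterene-equivalent) was measured after 1 hr compound exposure at 37 C, 5% CO2. Cells were HepG2, plated overnight at 37 C in MEM plus 10% FBS.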
For assay [17], the target named is Glucocorticoid receptor (Homo sapiens) (UniProt P04150). The experiment in a line: qHTS assay to identify small molecule agonists of the glucocorticoid receptor (GR) signaling pathway (AID 720691; active = well fitted activation curve with a large enough effect in the signal ratio in the repeat runs, not every such curve was filed as active; the % refers to the signal ratio). To be noted: GR-bla HeLa, beta-lactamase reporter ratio, 18 h; activation: at 62.4 µM (top of the series). A digest of the protocol: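 Fluorescence intensity from LiveBLAzer B/G FRET substrate (2 h, room temperature) reports beta-lactamase expression driven by the glucocorticoid response element in GR-bla HeLa cells after 18 h compound exposure at 37 C.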
Chain of Glucocorticoid receptor (Homo sapiens) (P04150 whole entry, looked up): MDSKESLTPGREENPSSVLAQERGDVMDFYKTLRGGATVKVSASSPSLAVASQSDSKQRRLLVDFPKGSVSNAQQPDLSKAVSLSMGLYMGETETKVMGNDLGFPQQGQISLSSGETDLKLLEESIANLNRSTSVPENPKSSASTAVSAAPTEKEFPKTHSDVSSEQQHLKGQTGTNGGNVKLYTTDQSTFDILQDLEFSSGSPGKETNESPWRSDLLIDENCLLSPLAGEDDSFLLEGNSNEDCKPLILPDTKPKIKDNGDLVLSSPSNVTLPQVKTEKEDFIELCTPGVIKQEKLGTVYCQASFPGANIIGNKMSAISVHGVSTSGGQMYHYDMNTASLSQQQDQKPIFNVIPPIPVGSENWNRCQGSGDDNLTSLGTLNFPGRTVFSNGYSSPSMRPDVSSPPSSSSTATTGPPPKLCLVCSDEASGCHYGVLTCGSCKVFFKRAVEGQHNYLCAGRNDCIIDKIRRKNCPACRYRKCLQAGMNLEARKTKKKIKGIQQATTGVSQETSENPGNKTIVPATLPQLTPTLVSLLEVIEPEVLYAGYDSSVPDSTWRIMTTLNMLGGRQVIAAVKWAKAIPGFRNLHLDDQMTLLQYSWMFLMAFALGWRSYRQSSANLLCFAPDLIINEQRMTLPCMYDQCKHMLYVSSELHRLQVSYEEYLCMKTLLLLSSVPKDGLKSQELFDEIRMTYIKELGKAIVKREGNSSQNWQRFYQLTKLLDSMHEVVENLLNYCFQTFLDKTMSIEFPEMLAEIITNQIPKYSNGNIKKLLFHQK

For assay [18] the target is unchanged. The experiment in a line: qHTS assay to identify small molecule antagonists of the glucocorticoid receptor (GR) signaling pathway (AID 720692; active = well fitted inhibition curve with a large enough effect in the signal ratio in the repeat runs, not every such curve was filed as active; the % refers to the signal ratio; note: potency is the fitted concentration of half-maximal effect). The gist of the method: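 HeLa GR-bla cells; cmpd + dex 5 nM final, 18 h 37 C; LiveBLAzer B/G FRET substrate 2 h RT; fluorescence intensity read. Antagonist mode, qHTS.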
Assay [19] can be described thus: qHTS assay for small molecules that induce genotoxicity in human embryonic kidney cells expressing luciferase-tagged ATAD5 (AID 651632). Note: nearly all actives have a fitted effect of over 15% in size. The gist of the method: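 ATAD5-luc HEK293T, 2,000 cells/well; cpd or DMSO pin-transferred; 16 hr, 37C/5% CO2; Amplite 30 min RT; luminescence.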
% is set by controls: 0 for no effect and ±100 for the full control effect.

For the molecule `NCCCC(O)(P(=O)(O)O)P(=O)(O)O`, the Potency result in [1], in assay [2], in assay [3], in assay [4], in assay [5] and in assay [6] was “inactive” in each case. Further, the Potency result in [7], in assay [8], in assay [9], in assay [10], in assay [11] and in assay [12] was “inactive” throughout. For the same molecule, the Potency result in assay [13], in [14], in [15], in assay [16], in assay [17] and in assay [18] was “inactive” in each case.

Consider `NC(=O)c1nc(-c2cccc(-c3cc(F)ccc3OCC(F)(F)C(F)(F)F)c2)n[nH]1`, for which the Potency result in assay [19], in assay [5], in assay [6], in assay [7], in assay [8] and in [9] was “inactive” in each case. The Potency result in assay [10], in [11], in assay [12], in assay [13], in assay [14] and in assay [15] was “inactive” in each case. Further, the Potency result in assay [16] was “inactive”. In addition, the Potency in assay [4] was 9.69 µM (active).

On to `O=C1Nc2ccc(Cl)cc2[C@@](C#CC2CC2)(C(F)(F)F)O1`, for which the Potency entry in assay [19], in [5], in [6], in assay [7], in assay [9] and in assay [10] was “inactive” throughout. In addition, the Potency entry in assay [11], in [12], in assay [13], in assay [14], in assay [15] and in assay [16] was “inactive” each time. In addition, the Potency entry in assay [17] was “inactive”. The Potency in assay [3] is 29.8 µM (active); in [4] it was 4.73 µM (active); in assay [18], 23.9 µM (active).

On to `O=C1c2c(O)ccc(O)c2C(=O)c2c(NCCNCCO)ccc(NCCNCCO)c21`, for which the results for the Potency in assay [1] and in assay [2] were 4.52 µM (active) and 9.02 µM (active), respectively. The fluorescence, relative to Rose Bengal in [5] is 0.231% [at 18.6 µM]. Moreover, the fluorescence, % of fluorescein control is -0.149% [at 18.6 µM] in assay [6] and -0.22% [at 18.6 µM] in assay [15]. Also, the fluorescence, % of triamterene in [7] is -0.405% [at 18.6 µM]. The fluorescence, % of fluorescent control was -1.36% [at 18.6 µM] in assay [8]; -0.133% [at 18.6 µM] in assay [10]; -0.213% [at 18.6 µM] in assay [12]; -0.123% [at 18.6 µM] in assay [14]; -0.0158% [at 18.6 µM] in assay [16]. Further, in assay [9], the fluorescence, % of fluorescein is 0.0058% [at 18.6 µM]. In addition, in [11], the activity change was -0.248% [at 18.6 µM, hits give high values]. Also, the fluorescence, % of Rose Bengal in assay [13] is -0.463% [at 18.6 µM].

As for `CN1[C@@H]2CC[C@@H]1CC(OC(=O)C(CO)c1ccccc1)C2` (stereo partly specified), the Potency entry in assay [4], in assay [5], in [6], in [7], in assay [8] and in assay [9] was “inactive” each time. In addition, the Potency entry in assay [10], in assay [11], in [12], in [13], in assay [14] and in assay [15] was “inactive” throughout. Also, the Potency entry in assay [16], in assay [17] and in assay [18] was “inactive” in each case.

For `COC(=O)C1=C(C)NC(C)=C(C(=O)OCCCN2CCC(c3ccccc3)(c3ccccc3)CC2)C1c1cccc([N+](=O)[O-])c1` (stereo unspecified), the Potency in [1] is 26.6 µM (active); in assay [2] it was 23.7 µM (active). Moreover, the Potency entry in [3], in assay [5], in [6], in [7], in assay [8] and in assay [9] was “inactive” in each case. Also, the Potency result in [10], in assay [11], in [12], in assay [13], in assay [14] and in [15] was “inactive” each time. Moreover, the Potency entry in [16] is “inactive”.

Turning to `Oc1ccc(-c2ccc(O)cc2)cc1`, the Potency result in [2], in [5], in [6], in assay [7], in [9] and in [10] was “inactive” throughout. Moreover, the Potency entry in [11], in assay [12], in [13], in assay [14], in assay [15] and in [16] was “inactive” each time. Moreover, the Potency result in assay [17] is “inactive”. Further, the Potency in [4] was 43.5 µM (active).
